From PubChem BioAssay (Tox21) come the findings set out here.

SMILES strings stand for the structures. Records with an inconclusive call do not appear. A call without a number means that no potency is given here. Values without a mark were called inactive. Active and inactive are the calls of the source. Calls come from the whole dose curve; as a rule, active = well fitted cell-killing curve with a large enough effect in the repeat runs; inconclusive = weak or mixed curves, or effect the other way; inactive = flat fitted curve, though single readings scatter.
Potency is the fitted concentration of half-maximal effect.

This test is described as follows: Nuclear factor erythroid 2-related factor 2/antioxidant responsive element (Nrf2/ARE) small molecule agonists: qHTS cell viability counter screen in human keratinocytes (AID 1919968). Note: nearly all actives have a fitted effect of over 55% in size. The note with it: KeratinoSens HaCaT ARE cells viability, CellTiter-Fluor, 24 h; series mostly up to 92.4 µM. The source says:
U.S. Tox21 Program National Center for Advancing Translational Sciences [NCATS] Division of Preclinical Innovation [DPI] U.S. Environmental Protection Agency [EPA] National Institutes of Environmental Health Sciences [NIEHS] National Toxicology Program [NTP] U.S. Food and Drug Administration [FDA] Tox21 Assay Overview: Oxidative stress has been implicated in the pathogenesis of a variety of diseases ranging from cancer to neurodegeneration. The antioxidant response element (ARE) signaling pathway plays an important role in the amelioration of oxidative stress. The KeratinoSens (Givaudan, Switzerland) is an in vitro test method which quantifies luciferase induction as a measure of activation of Keap1-Nrf2-antioxidationt/electrophile response element (ARE) dependant pathway in HaCaT human keratinocytes stably transfected with a selectable plasmid. The KeratinoSens assay is a cell-based assay with a reporter cell line to detect potential skin sensitizers by their ability to induce the Nrf2/ARE-response. The activation of the report gene under culture conditions can be detected by ONE-Glo Luciferase Assay System (Promega, Madison, WI). This cell line has been used to screen the Tox21 10K compound library to identify agonists that induce oxidative stress. The cytotoxicity of the Tox21 compound library against the KS-ARE cell line was tested in parallel by measuring the cell viability using CellTiter- Fluor assay system (Promega, Madison, WI) in the same wells.
Tox21 Assay Protocol Summary: HaCaT derived cell line KeratinoSens were dispensed at 1,500 cells/5uL/well in 1536-well white wall/solid bottom plates using a Multidrop Combi (ThermoFisher Scientific, Waltham, MA) dispenser. After the assay plates were incubated at 37 C/5% CO2 for 5 h, 23 nL of compounds dissolved in DMSO, positive controls or DMSO only was transferred to the assay plate by a pintool workstation (Kalypsys, San Diego, CA). The plates were incubated at 37 C/5% CO2 for 23 h, followed by addition of 1uL/well of CellTiter-Fluor reagent into the assay plates using a Flying Reagent Dispenser (Aurora Discovery, San Diego, CA) for cell viability readout that measures cytotoxicity. After 1 h incubation at 37 C/5% CO2 the fluorescence intensity was measured using a ViewLux (PerkinElmer, Shelton, CT) plate reader.
A general note: qHTS replaces the single test concentration by a dilution series.
Take `O=[N+]([O-])c1cccc(S(=O)(=O)NCCNS(=O)(=O)c2cccc([N+](=O)[O-])c2)c1`: the Potency entry was “inactive”.

As to `COC(C)(C)CCCC(C)CC=O` (stereo not given), the Potency result is “inactive”.

In the case of `OCC(O)[C@@H](O)[C@H](O)[C@H](O)CO[C@H]1O[C@H](CO)[C@@H](O)[C@H](O)[C@H]1O` (stereo not given in full), the Potency entry is “inactive”.

Turning to `CCC1(C)NC(=O)NC1=O` (stereo not given), the Potency result was “inactive”.

For the compound `COC(=O)C(C)O` (stereo not given), the Potency entry was “inactive”.

Turning to `CC1(C)OC(=O)Nc2ccc(Br)cc21`, the Potency entry was “inactive”.

On to `OC(CCN1CCCC1)(c1ccccc1)C1CCCCC1` (stereo not given), for which the Potency result is “inactive”.

In the case of `CC(=O)OCC(C)C`, the Potency entry is “inactive”.

On to `OC[C@@H](O)C(O)[C@@H](O)CO` (stereo not given in full), for which the Potency result was “inactive”.

With `CCN(CC)C(=O)Nc1ccc(OCC(O)CNC(C)(C)C)c(C(C)=O)c1` (stereo not given), the Potency entry is “inactive”.

As to `COc1cc2c(N3CCN(C(=O)Nc4ccc(OC(C)C)cc4)CC3)ncnc2cc1OCCCN1CCCCC1`, the Potency is 23.7 µM (active).

With `Nc1ccc(S(=O)(=O)NC(=O)c2ccccc2)cc1`, the Potency entry is “inactive”.

Regarding `CC(C)CC(=O)C1C(=O)c2ccccc2C1=O`, the Potency result was “inactive”.

With `O=C1c2ccccc2C(=O)c2cc(O)ccc21`, the Potency result was “inactive”.

`C=C[Si](C)(C)Cl`: the activity change, negative = cytotoxicity is -0.368% [at 8.39 µM].

`Oc1cc(O)c(Cl)cc1Cl`: the Potency result was “inactive”.

For the compound `OCCCCCCO`, the Potency entry is “inactive”.

As for `CC(=O)c1cnccn1`, the Potency entry was “inactive”.

On to `COC[C@H](c1ccc(C(F)(F)F)cc1)N1CCN(C2(C)CCN(C(=O)c3c(C)ncnc3C)CC2)C[C@H]1C`, for which the Potency entry was “inactive”.

With `Cc1cc(=O)oc2cc(O)cc(O)c12`, the Potency result is “inactive”.

For the compound `C/C(=N\[Si](C)(C)C)O[Si](C)(C)C`, the Potency result was “inactive”.

As for `Cc1ccsc1C(=CCCN1CCC[C@@H](C(=O)O)C1)c1sccc1C`, the Potency result was “inactive”.

In the case of `O=C(O)c1ccncc1`, the Potency entry is “inactive”.

As to `CCOC(=O)c1ccccc1O`, the Potency result is “inactive”.

Regarding `CC(C)SCc1ccco1`, the Potency entry was “inactive”.

For the compound `Cc1cc2c(OCC(CNC(C)(C)C)OC(=O)c3ccccc3)cccc2[nH]1` (stereo not given), the Potency entry is “inactive”.

For the compound `Nc1ccc(F)c([N+](=O)[O-])c1`, the Potency entry was “inactive”.

As for `Cc1ccc(C(=O)c2ccc(CC(=O)O)n2C)cc1`, the Potency entry was “inactive”.

On to `CCC(=O)Oc1ccc2c(c1)CC[C@@H]1[C@@H]2CC[C@@]2(C)[C@H]1C[C@@H](OC(=O)CC)[C@@H]2OC(=O)CC`, for which the Potency entry was “inactive”.

With `CC(C)(O)CCCC1=CCC(C=O)CC1` (stereo not given), the Potency result is “inactive”.

For `Cc1ccc(NC(N)=O)cc1`, the Potency entry is “inactive”.

As for `CC(NC(CCc1ccccc1)C(=O)O)C(=O)N1C(=O)N(C)CC1C(=O)O` (stereo not given), the Potency entry was “inactive”.

As for `Cc1cc(OI)c(C(C)C)cc1-c1cc(C(C)C)c(OI)cc1C`, the Potency entry is “inactive”.

In the case of `CC(=O)OCC(=O)[C@@]1(O)CC[C@H]2[C@@H]3CCC4=CC(=O)C=C[C@]4(C)[C@@]3(F)[C@@H](O)C[C@@]21C`, the Potency entry was “inactive”.

As for `CCCCCCCCCCCCCCCC[N+](C)(C)CCN(Cc1ccc(OC)cc1)c1ncccn1`, the Potency was 26.6 µM (active).

On to `CCCCCC(=O)OCC`, for which the Potency entry was “inactive”.

With `CCCCCCCCSCc1cc(C)c(O)c(CSCCCCCCCC)c1`, the Potency result was “inactive”.

`CCCCC(=O)O[C@]1(C(=O)CO)[C@H](C)C[C@H]2[C@@H]3CCC4=CC(=O)C=C[C@]4(C)[C@@]3(F)[C@@H](O)C[C@@]21C`: the Potency result was “inactive”.

Consider `CCCC(C)C=O` (stereo not given), for which the Potency result was “inactive”.

As for `Oc1ccc(C2CNCCc3c2cc(O)c(O)c3Cl)cc1` (stereo not given), the Potency entry was “inactive”.
